# EWS-Fli block: EWS/Fli-driven NR0B1 reporter inhibitors, primary screen, A673 cells, NR0B1 luciferase, luminescence, MLPCN library | viability-normalised | inhibition, % at 12.6 µM | 350,000 compounds, 0.67% hits;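 active = mean inhibition of at least 50% after viability correction, with every replicate also passing that limit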;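 also: firefly luciferase signal divided by Alamar Blue viability fluorescence both relative to DMSO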
# KKLEB cytotox: cytotoxicity in KKLEB CF airway cells, primary screen, cytotoxicity control for CF NF-kB inhibitor project, cell-based, uHTS, fluorescence assay plates; activity change (cytotoxicity), % at 5 µM; KKLEB CF airway cells viability, ATPlite luminescence, overnight; stronger effect = lower value; cells stimulated with P. aeruginosa culture filtrate; AID 602141, 2011; 360,000 compounds, 0.36% hits;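 active = corrected activity change at or below -50% at 5 µM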
# CF NFkB block: inhibitors of PAF-induced NF-kB signaling, primary screen, cell-based, GFP fluorescence, uHTS. AID 588850, 2011. 360,000 compounds, 0.86% hits. KKLEB NF-kB-GFP reporter, GFP fluorescence overnight. inhibition, % at 5 µM;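 active = at least 50% inhibition at 5 µM, scaled per plate between neutral and stimulator controls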;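 also: PAF is a Pseudomonas aeruginosa culture filtrate used as stimulus; plate controls were PAF-stimulated DMSO wells for no effect and unstimulated DMSO wells for full effect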
# LGR2 inh: inhibitors of bursicon-induced LGR2 CRE-luciferase signal, primary screen, cell-based, HEK293, CRE-luciferase reporter, bursicon stimulation; Drosophila bursicon receptor LGR2 (rickets); AID 720647, 2013; bursicon-stimulated, 4 h; 380,000 compounds, 0.35% hits; inhibition, % at 9.99 µM;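 active = drop in luminescence signal, shown as inhibition above about 50% in the replicate tests, limit read from the data, passing the limit was not always enough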;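 also: agonist challenge used bursicon conditioned medium at about half maximal strength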
# TROY signal inh: inhibitors of TROY-driven NF-kB signaling, primary screen, Q293 LMP1-TROYcd cells, NF-kB luciferase, uHTS. Q293 LMP1-TROYcd NF-kB luciferase reporter, 4 h. inhibition, % at 10 µM. 360,000 compounds, 0.98% hits;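 active = compounds whose plate-normalised and pattern-corrected inhibition of the luciferase reporter signal at the single screening dose is 50% or more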
# TWEAK-Fn14 inh: inhibitors of TWEAK-Fn14 signaling, primary screen, luciferase reporter cells, uHTS; TWEAK-stimulated Fn14 reporter cells, luciferase luminescence, 8 h; inhibition, % at 10 µM; 360,000 compounds, 2% hits; AID 1159606, 2016; in the data active = inhibition above about 50%
# DNA binder FP: DNA binders by acridine orange displacement, dose response, counter-screen for EWS/Fli inhibitor project, biochemical, fluorescence polarization, cherry-pick | salmon sperm DNA acridine orange fluorescence polarization | AC35, µM (doses to about 68 µM), for the others: at the highest dose activity change, negative = DNA binding | 640 compounds, 2% hits | shares compounds with EWS-Fli block | AID 720586, 2013;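 active = fitted curve reaches a 35% signal fall AC35 below twice the sample's top valid tested dose, actives reach about 48 µM in these data; inactive = the rest, including activity in the rising direction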;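 also: lower polarization ratio signals compound binding to DNA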
# Starred values were filed as active, the others as inactive; / = no result shown. An excerpt weighted towards active compounds, which were near 2.6% of everything screened.
SMILES,EWS-Fli block,KKLEB cytotox,CF NFkB block,LGR2 inh,TROY signal inh,TWEAK-Fn14 inh,DNA binder FP
C=CCN1C(=S)N[C@@H]2c3ccccc3O[C@@]1(C)[C@@H]2C(=O)OCC,1,/,/,/,/,/,/
O=C1NC2C(=CC(O)C(O)C2O)c2cc3c(cc21)OCO3 (stereo not drawn),56*,-7,78*,105*,79*,100*,-9%
CN1C2CCC1/C(=C/c1ccccn1)C(=O)/C2=C\c1ccccn1,80*,-91*,99*,102*,42,100*,-3%
O=C1NC(=O)N(c2ccccc2)C(=O)/C1=C\C=C\c1ccccc1,58*,18,35,-3,-24,67*,-18%
Cc1ccccc1-n1c(/C=C/c2ccccn2)nc2ccccc2c1=O,-28,4,2,-20,-2,-11,/
O=C1Nc2ccccc2/C1=C/c1cnc[nH]1,-28,18,12,6,2,8,/
O=C1NC(=O)N(Cc2ccc(F)cc2)C(=O)/C1=C\C=C\c1ccco1,55*,-3,78*,7,-1,17,-8%
O=C(Cc1ccncc1)N1CCCCN2[C@@H](CO)[C@H](c3ccc(C#Cc4ccccc4F)cc3)[C@@H]2C1,-12,/,/,2,/,/,/
CC[C@@H]1C[C@H]2CC[C@H](O2)[C@H](C)C(=O)O[C@@H](C)C[C@@H]2CC[C@@H](O2)[C@@H](C)C(=O)O[C@H](C)C[C@H]2CC[C@H](O2)[C@H](C)C(=O)O[C@@H](C)C[C@@H]2CC[C@@H](O2)[C@@H](C)C(=O)O1,54*,/,/,20,/,/,5%
O=C1CNC[C@H]2[C@@H](c3ccc(Br)cc3)[C@H](CO)N12,8,/,/,6,/,/,/
COC(=O)[C@@H]1[C@@H](CO)[C@@H]2Cn3c(ccc(C4=CCCCC4)c3=O)[C@H]1N2CC1CCCCC1,0,/,/,13,/,/,/
Cc1cc2c(C(C)C)c(O)c(O)c(C=O)c2c(O)c1-c1c(C)cc2c(C(C)C)c(O)c(O)c(C=O)c2c1O,58*,-53*,62*,38,66*,102*,7%
Cc1cc(C)cc(N2C(=O)NC(=O)/C(=C\C=C\c3ccco3)C2=O)c1,61*,-29,47,-4,5,9,0%

# Screening results (PubChem)
